Reference: PubChem BioAssay (NCI)
Compounds without any hit were thinned out: in the full panel of roughly 83,000, 20% have a hit.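 Values shown are percent growth following 48 h exposure of cells in 96-well plates to a single concentration of compound; below 10 was considered active.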 Unmarked numbers belong to inactive results. Activity calls are given as the source filed them.

Tests used:
Assay in all cases: NCI-60 one-dose screen, 48 h (100 = growth as untreated, 0 = no growth, -100 = all killed)
[1] = system: SR leukemia; conditions: 10 µM unless noted
[2] = system: RPMI-8226 leukemia; conditions: 10 µM
[3] = system: OVCAR-8 ovarian; conditions: 10 µM unless noted
[4] = system: OVCAR-5 ovarian; conditions: 10 µM unless noted
[5] = system: OVCAR-4 ovarian; conditions: 10 µM unless noted
[6] = system: IGROV1 ovarian; conditions: 10 µM unless noted
[7] = system: OVCAR-3 ovarian; conditions: 10 µM unless noted
[8] = system: HS 578T breast; conditions: 10 µM unless noted
[9] = system: NCI/ADR-RES ovarian; conditions: 10 µM unless noted
[10] = system: BT-549 breast; conditions: 10 µM unless noted
[11] = system: MDA-MB-435 melanoma; conditions: 10 µM unless noted
[12] = system: SW-620 colon; conditions: 10 µM unless noted
[13] = system: MCF7 breast; conditions: 10 µM unless noted
[14] = system: HCT-116 colon; conditions: 10 µM unless noted
[15] = system: HCC-2998 colon; conditions: 10 µM unless noted
[16] = system: KM12 colon; conditions: 10 µM unless noted
[17] = system: SK-OV-3 ovarian; conditions: 10 µM
[18] = system: T-47D breast; conditions: 10 µM

SMILES | growth [1] | growth [2] | growth [3] | growth [4] | growth [5] | growth [6] | growth [7] | growth [8] | growth [9] | growth [10] | growth [11] | growth [12] | growth [13] | growth [14] | growth [15] | growth [16] | growth [17] | growth [18]
COc1ccc(C2=NOC(CC(=O)N(CCO)CCO)C2)cc1OC1CCCC1 (centres undefined) | 106% | 106% | 102% | 98.5% | 102% | 106% | 114% | 99.2% | 101% | 95.5% | 104% | 97.7% | 95.2% | 79.6% | 103% | 103% |  | 
C[C@]1(CO)C[C@@H](O)C[C@]2(C)[C@@H]1CC[C@@]13C[C@@H]4[C@@H](C[C@H]12)[C@]4(C)C3 | 118% | 114% | 105% | 97.6% | 104% | 106% | 113% | 102% | 105% | 98.8% | 99.5% | 101% | 102% | 89.3% | 119% | 109% |  | 
COc1ccc(-c2nn(-c3ccc(NC(=O)c4ccc(Cl)c(Cl)c4)cc3)cc2-c2ccncc2)cc1Cl | 27.4% | -35.4% (active) | 63.8% | 60.9% | 79.5% | 61.9% | 56.7% |  |  | 42.8% | 54.3% | 32.1% | 31.5% | 23.2% |  | 5.24% (active) | 65.6% | 64.9%
O=C(c1ccc2ncc(-c3nc(NC4CC4)ncc3F)n2c1)N1CCOCC1 | 3.87% (active) | 25.7% | 18.5% | 9.93% (active) | 63.2% | 8.94% (active) | -22.2% (active) | 4.89% (active) | 48.2% | 52.4% | 32% | 10.2% | 5.99% (active) | 0.221% (active) | 71.3% | 2.99% (active) |  | 32.2%
O=c1c2cc(F)ccc2oc2c(NCCNCCO)nc3ccccc3c12 | -28.7% (active) | 32.1% | 34.1% | 60.6% | 37.3% | 37% | 55% | 67.1% | 48.9% | 79.8% | 48.5% | 21.4% | 31.4% | 17.2% | 56.5% | 31.8% |  | 84.8%
CCN1CCN(C(=S)SCC(=O)Nc2nc3ccc(OC)cc3s2)CC1 | 88.3% | 98% | 103% | 98.8% | 93.3% |  | 101% |  | 99.6% | 89.5% | 107% | 110% | 96.3% | 95.8% |  | 90.6% | 112% | 86.6%
O=C(NCc1ccc(F)cc1)C1CN(c2ccc(Cl)cc2)N(c2ccc(Cl)cc2)C1=O (centres undefined) | 24.3% | 72.8% | 80% | 85.6% | 66.6% | 77.4% | 9.08% (active) | 52.6% | 52.9% | 61.2% | -21.8% (active) | 36.7% | 29.6% | 48.8% | 84.6% | 33.2% |  | 49.9%
Cc1ccc(NS(=O)(=O)c2ccc(-c3cnc(C4CC4)o3)cc2)cc1 | 33.8% | 37.6% | 49.3% | 48.8% | 59% | 39.8% | -2% (active) | -2.93% (active) | 8.09% (active) | 40.4% | -3.14% (active) | 12.4% | 15.6% | 11.8% | 69.2% | 20.5% |  | 
Cc1ccc2nc(NC(=O)CSC(=S)N3CCN(Cc4ccccc4)CC3)sc2c1 | 11.1% | 8.2% (active) | 0.825% (active) | -36.3% (active) | 12.6% | -39.8% (active) | -90.4% (active) |  |  | -55.4% (active) | -38.5% (active) | -84.7% (active) | -71.2% (active) | -54.9% (active) |  | -92.7% (active) | -44.7% (active) | -32.5% (active)
C=C[C@H]1C[C@@H]2C[C@@H]3[C@H]4C/C=C\C(=O)NCCCC5NC(=O)C(=C(O)/C=C/[C@@H]4CC(=O)[C@H]3[C@@H]2[C@H]1C)C5=O (some centres undefined) | -55.9% (active) | -54.5% (active) | -84.7% (active) | -92.7% (active) | -78.1% (active) | -62.8% (active) | -95.3% (active) |  | -73.4% (active) |  | -19.2% (active) | -58.2% (active) | -63.8% (active) |  | -30% (active) | -17.4% (active) | -100% (active) | -53.5% (active)
O=C1/C(=C/c2ccc([N+](=O)[O-])cc2)Oc2ccc(O)cc21 | 43% | 34% | 90.7% | -9.84% (active) | 39.7% | 18% | 16.7% | 97.2% | 89% | 96.5% |  | 25.9% | 3.33% (active) | 9.15% (active) | 46% | 102% |  | 
O=C(c1ccccc1)C(Br)C(Br)c1cccc([N+](=O)[O-])c1 (centres undefined) | -33.3% (active) | -19.4% (active) | 18.6% | 73.9% | 29.3% | -29.7% (active) | -23.4% (active) | 91.9% | 51.4% | 74.8% | 22.5% | -100% (active) | 24.8% | -91% (active) | 89.5% | 33.7% |  | 
O=C(CCc1nnc2sc(/C=C\c3ccccc3)nn12)c1nc2ccccc2[nH]1 | 63.5% | 72% | 92.7% | 116% |  | 96% | 115% | 83.1% | 89.5% | 93.1% |  | 118% | 77.3% | 59.7% | 95.8% | 92.5% | 97.2% | 61.1%
O=C1c2[nH]cc(CN[C@@H]3CCCN3)c2C(=O)c2c1c(O)c1ccccc1c2O | -69.6% (active) | -55.5% (active) | -92% (active) | -95% (active) |  | -83% (active) | -95.9% (active) | -50% (active) | 20.3% | 41.1% | -98.3% (active) | -98.1% (active) | -96.5% (active) | -82.8% (active) | -85.8% (active) | -89.8% (active) | -100% (active) | -72.4% (active)
Brc1ccc(Br)nn1 | -25.8% (active) | -19.7% (active) | -34.1% (active) | -58.6% (active) | 26% | -77.8% (active) | -97.7% (active) | -0.414% (active) |  | -69.7% (active) | -96.3% (active) | -100% (active) | -72.4% (active) | -97.3% (active) | -53.5% (active) | -50.7% (active) |  | 
COc1ccc(/C=N/NC(=O)c2cnn(CC(O)Cc3ccccc3)c2N)cc1OC1CCCC1 (centres undefined) | 88.7% | 55.4% | 78.6% | 102% | 75.8% | 105% | 102% |  | 88.3% | 75.7% | 100% | 98.9% | 83.7% | 90.4% | 116% | 35.2% |  | 
CN1CCN(CCCn2c3c(sc4ncccc43)c(=O)n3nnc(-c4ccccc4)c23)CC1 | -25.2% (active) | 72.5% | -48.2% (active) | 119% | -61.4% (active) |  | -83.1% (active) |  | -28.4% (active) | 93.5% | 97.9% | -44.5% (active) | -90.6% (active) | -92.6% (active) | 99.2% | -32.1% (active) |  | 113%
Cc1ccc(N(CSc2ccc(Cl)cc2)CSc2ccc(Cl)cc2)cc1 | 11.2% | 6.09% (active) | 66.9% | 79.1% | 85.2% | -10.3% (active) | 48.3% |  | 31.5% | 19.1% | 40.8% | 31.4% | 65.6% | 38.9% | 88.1% | 18.4% |  | 
COc1ccc(Cn2c(Br)c3c(c2-c2cc(OC)c(OC)c(OC)c2)CCc2sc(N)nc2-3)cc1 | 4.41% (active) | 21.2% | 12.3% | 37.1% |  | 36.7% | -25.5% (active) |  | 3.87% (active) | 44.2% | -40.1% (active) | 19% | 10.1% | 6.12% (active) | 12.4% | 27.2% | 3.83% (active) | 59.7%
